# Results filed as inconclusive are left out. Activity calls are given as the source filed them.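 The calls were made as follows, unless noted: active = normalized viability below 100% at a tested concentration; inactive = the rest.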
# Assays:
# [1] = viability loss in pontine glioma line – cell-based, SU-DIPG-XVII, MIPE5.0, CellTiter-Glo, qHTS, dose response (AID 1347060; cut-off not given, nearly all actives have AC50 up to about 26 µM;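 as to AC50: cells exposed to compound for 48 hours before viability readout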); settings: CellTiter-Glo ATP luminescence
# [2] = viability loss in pontine glioma line – cell-based, SU-DIPG-XIII, MIPE4.0, CellTiter-Glo, qHTS, dose response (AID 1347061; cut-off not given, nearly all actives have AC50 up to about 37 µM;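 also: cells exposed to compound for 48 hours before readout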); settings: CellTiter-Glo ATP luminescence
# [3] = viability loss in pontine glioma line – cell-based, JHH-DIPG-1, MIPE4.0, CellTiter-Glo, qHTS, dose response (AID 1347062; cut-off not given, nearly all actives have AC50 up to about 27 µM;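 as to AC50: cells exposed to compound for two days before readout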); settings: JHH-DIPG-1 viability, CellTiter-Glo ATP luminescence
# [4] = viability loss in pontine glioma line – cell-based, SU-DIPG-IV, MIPE4.0, CellTiter-Glo, qHTS, dose response (AID 1347063; cut-off not given, nearly all actives have AC50 up to about 30 µM;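 also: compound exposure lasted 48 hours before the viability readout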); settings: CellTiter-Glo ATP luminescence
# [5] = viability loss in pontine glioma line – cell-based, SU-DIPG-XIII, MIPE5.0, CellTiter-Glo, qHTS, dose response (AID 1347064; cut-off not given, nearly all actives have AC50 up to about 23 µM;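 as to AC50: cells exposed to compound for 48 hours before the viability read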); settings: CellTiter-Glo ATP luminescence
# [6] = viability loss in pontine glioma line – cell-based, SU-DIPG-XXV, MIPE5.0, CellTiter-Glo, qHTS, dose response (AID 1347065; cut-off not given, nearly all actives have AC50 up to about 26 µM;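 also: cells exposed to compound for 48 hours before ATP readout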); settings: CellTiter-Glo ATP luminescence
# [7] = JHH-DIPG-1 glioma cell viability, MIPE5.0 library, CellTiter-Glo luminescence, qHTS (AID 1347067; cut-off not given, nearly all actives have AC50 up to about 26 µM;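 also: cells exposed to compound for 48 hours before readout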); settings: JHH-DIPG-1 glioma viability, CellTiter-Glo ATP luminescence
# [8] = growth inhibition of DIPG cells – cell-based, MIPE5.0 library, qHTS (AID 1347068; cut-off not given, nearly all actives have IC50 up to about 30 µM;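 as to IC50: cells exposed to compound for 48 hours before viability readout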); settings: SU-DIPG-XXV viability
# [9] = compounds altering HSF1 focus formation in cells – imaging, Selleck Cancer Library (AID 1347162; in the data active = plate-normalised HSF1 focus index below about 0.46); settings: human cells, HSF1 nuclear foci imaging, at 10 µM; SSMD: measured here: HSF1 foci SSMD mean; cell count: measured here: cell number; plate-normalised HSF1 focus index: stronger effect = lower value
# [10] = drug combination growth inhibition, ovarian cancer – cell-based, oncology-focused library, rucaparib conditional, profiling panel (AID 1508598); settings: patient-derived ovarian cancer cells, CellTiter-Glo viability, 144 h, stronger effect = lower value
# [11] = growth inhibition, single agent or in combination, cell-based, chromothripsis tumors, cisplatin or BGB combos (AID 1671449; in the data active = inhibition above about 80%;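 also: cells exposed for 96 hours; 0% = vehicle DMSO and 100% = killing by high DMSO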); settings: LFS_MB_P medulloblastoma cells
# [12] = growth inhibition, single agent and combos, cell-based, chromothripsis tumors, cisplatin or BGB combos (AID 1671450; in the data active = inhibition above about 80%;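 also: cells exposed to compound for four days; 0% = vehicle DMSO and 100% = cell killing by high DMSO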); settings: HDN33 neuroblastoma cells, stronger effect = higher value
# [13] = growth inhibition, single agents and combos, ICB984, cell-based, cisplatin or BGB combos, synergistic combos for chromothripsis tumors (AID 1671451; call rule not given here;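 also: cells exposed for 96 hours before readout; 0% = vehicle DMSO and 100% = killing by high DMSO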); settings: ICB984 medulloblastoma cells, drug combinations, stronger effect = higher value
# [14] = growth inhibition, single agents and combos, HTB85, cell-based, BGB or cisplatin IC20 combos, synergistic combos for chromothripsis tumors (AID 1671453; in the data active = inhibition above about 80%;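 also: cells exposed for 96 hours before readout; 0% = vehicle DMSO and 100% = high DMSO killing control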); settings: HTB85 osteosarcoma cells, drug combinations, stronger effect = higher value
# [15] = growth inhibition, MDA-MB-436, cell-based, BGB or cisplatin combos, synergistic combos for chromothripsis tumors (AID 1671458; call rule not given here;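 also: cells exposed for 96 hours; 0% = vehicle DMSO and 100% = killing by high DMSO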); settings: MDA-MB-436 breast carcinoma growth inhibition, drug combinations, stronger effect = higher value
# [16] = BT084 cell growth, single and combined drugs, ICGC_MB145, cisplatin and BGB IC40 combos (AID 1671461; in the data active = inhibition above about 80%;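 also: cells exposed to drugs for 96 hours; 0% = vehicle DMSO and 100% = high DMSO full killing control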); settings: BT084 medulloblastoma cells, drug combinations, stronger effect = higher value
# [17] = RCMB18 cell growth, single agent and combined, cisplatin and BGB IC40 combos (AID 1671462; in the data active = inhibition above about 80%;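 also: cells exposed to compound for four days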); settings: RCMB18 medulloblastoma cells, stronger effect = higher value
structure (smiles),measurement,setting,value
COc1cc2c(cc1OC)CN(CCc1ccc(NC(=O)c3cccc4c(=O)c5cccc(OC)c5[nH]c34)cc1)CC2,outcome,[1],inactive
same,AC50,[2],8.33 µM (active)
same,outcome,[3],inactive
same,outcome,[4],inactive
same,outcome,[5],inactive
same,outcome,[6],inactive
same,outcome,[7],inactive
same,outcome,[8],inactive
same,SSMD,[9],4.27
same,cell count,[9],6980
same,plate-normalised HSF1 focus index,[9],1.26 (inactive)
CCCCc1nc2cc(/C=C/C(=O)NO)ccc2n1CCN(CC)CC,AC50,[1],1.66 µM (active)
same,AC50,[2],14.8 µM (active)
same,AC50,[3],0.296 µM (active)
same,AC50,[4],0.0148 µM (active)
same,AC50,[5],1.32 µM (active)
same,AC50,[6],0.332 µM (active)
same,AC50,[7],1.05 µM (active)
same,IC50,[8],13.2 µM (active)
same,SSMD,[9],-1.52
same,cell count,[9],7710
same,plate-normalised HSF1 focus index,[9],0.904 (inactive)
same,viability,"[10]; at 0.000305 µM, OCI-C5x cells, with rucaparib 10 µM, 100% = cells with rucaparib alone",109% (inactive)
same,viability,"[10]; at 0.000305 µM, OCI-C5x cells, without rucaparib",111% (inactive)
same,viability,"[10]; at 0.000305 µM, OCI-P5x cells, with rucaparib 20 µM, 100% = cells with rucaparib alone",93.3% (active)
same,viability,"[10]; at 0.000305 µM, OCI-P5x cells, without rucaparib",99.3% (active)
same,viability,"[10]; at 0.00122 µM, OCI-C5x cells, with rucaparib 10 µM, 100% = cells with rucaparib alone",115% (inactive)
same,viability,"[10]; at 0.00122 µM, OCI-C5x cells, without rucaparib",116% (inactive)
same,viability,"[10]; at 0.00122 µM, OCI-P5x cells, with rucaparib 20 µM, 100% = cells with rucaparib alone",98.6% (active)
same,viability,"[10]; at 0.00122 µM, OCI-P5x cells, without rucaparib",104% (inactive)
same,viability,"[10]; at 0.00488 µM, OCI-C5x cells, with rucaparib 10 µM, 100% = cells with rucaparib alone",117% (inactive)
same,viability,"[10]; at 0.00488 µM, OCI-C5x cells, without rucaparib",117% (inactive)
same,viability,"[10]; at 0.00488 µM, OCI-P5x cells, with rucaparib 20 µM, 100% = cells with rucaparib alone",95.5% (active)
same,viability,"[10]; at 0.00488 µM, OCI-P5x cells, without rucaparib",107% (inactive)
same,viability,"[10]; at 0.0195 µM, OCI-C5x cells, with rucaparib 10 µM, 100% = cells with rucaparib alone",110% (inactive)
same,viability,"[10]; at 0.0195 µM, OCI-C5x cells, without rucaparib",117% (inactive)
same,viability,"[10]; at 0.0195 µM, OCI-P5x cells, with rucaparib 20 µM, 100% = cells with rucaparib alone",93.4% (active)
same,viability,"[10]; at 0.0195 µM, OCI-P5x cells, without rucaparib",104% (inactive)
same,viability,"[10]; at 0.0781 µM, OCI-C5x cells, with rucaparib 10 µM, 100% = cells with rucaparib alone",96.7% (active)
same,viability,"[10]; at 0.0781 µM, OCI-C5x cells, without rucaparib",123% (inactive)
same,viability,"[10]; at 0.0781 µM, OCI-P5x cells, with rucaparib 20 µM, 100% = cells with rucaparib alone",88.6% (active)
same,viability,"[10]; at 0.0781 µM, OCI-P5x cells, without rucaparib",95.7% (active)
same,viability,"[10]; at 0.313 µM, OCI-C5x cells, with rucaparib 10 µM, 100% = cells with rucaparib alone",92.4% (active)
same,viability,"[10]; at 0.313 µM, OCI-C5x cells, without rucaparib",91.7% (active)
same,viability,"[10]; at 0.313 µM, OCI-P5x cells, with rucaparib 20 µM, 100% = cells with rucaparib alone",68.3% (active)
same,viability,"[10]; at 0.313 µM, OCI-P5x cells, without rucaparib",76.5% (active)
same,viability,"[10]; at 1.25 µM, OCI-C5x cells, with rucaparib 10 µM, 100% = cells with rucaparib alone",28.3% (active)
same,viability,"[10]; at 1.25 µM, OCI-C5x cells, without rucaparib",21.2% (active)
same,viability,"[10]; at 1.25 µM, OCI-P5x cells, with rucaparib 20 µM, 100% = cells with rucaparib alone",26.6% (active)
same,viability,"[10]; at 1.25 µM, OCI-P5x cells, without rucaparib",43.4% (active)
same,viability,"[10]; at 5 µM, OCI-C5x cells, with rucaparib 10 µM, 100% = cells with rucaparib alone",4.57% (active)
same,viability,"[10]; at 5 µM, OCI-C5x cells, without rucaparib",5.34% (active)
same,viability,"[10]; at 5 µM, OCI-P5x cells, with rucaparib 20 µM, 100% = cells with rucaparib alone",1.32% (active)
same,viability,"[10]; at 5 µM, OCI-P5x cells, without rucaparib",2.31% (active)
same,inhibition,"[11]; at 0.5 µM, stronger effect = higher value",-27.6% (inactive)
same,inhibition,"[11]; measured here: combination with BGB IC20, at 0.005 µM",-13.5%
same,inhibition,"[11]; measured here: combination with BGB IC40, at 0.005 µM",75.4%
same,inhibition,"[11]; measured here: combination with BGB IC40, at 0.05 µM",-21.7%
same,inhibition,"[11]; measured here: combination with cisplatin, at 0.5 µM, stronger effect = higher value",-26%
same,inhibition,"[11]; measured here: combination with cisplatin, at 5 µM, stronger effect = higher value",104%
same,inhibition,"[12]; BGB combo, at 5 µM",99.5%
same,inhibition,[12]; at 0.5 µM,64.3% (inactive)
same,inhibition,"[12]; cisplatin combo, at 5 µM",99.9%
same,inhibition,"[12]; measured here: with BGB IC20 combination, at 0.5 µM",57.9%
same,inhibition,"[12]; measured here: with cisplatin IC20 combination, at 0.5 µM",71.1%
same,inhibition,"[12]; single agent, at 5 µM",99.8%
same,inhibition,"[13]; BGB IC20 combo, at 0.005 µM",7.49%
same,inhibition,"[13]; BGB IC40 combo, at 0.005 µM",-8.13%
same,inhibition,"[13]; BGB IC40 combo, at 0.05 µM",90.2%
same,inhibition,[13]; at 0.5 µM,-30.3% (inactive)
same,inhibition,"[13]; cisplatin combo, at 0.05 µM",90.2%
same,inhibition,"[13]; cisplatin combo, at 0.5 µM",-38.4%
same,inhibition,"[13]; cisplatin combo, at 5 µM",-16.6%
same,inhibition,"[13]; measured here: 5 uM single agent, at 5 µM",-44.4%
same,inhibition,[14]; at 0.5 µM,60.4% (inactive)
same,inhibition,"[14]; measured here: with BGB IC20, at 0.5 µM",56%
same,inhibition,"[14]; measured here: with BGB IC20, at 5 µM",99.8%
same,inhibition,"[14]; measured here: with cisplatin IC20, at 0.5 µM",61.5%
same,inhibition,"[14]; measured here: with cisplatin IC20, at 5 µM",99.9%
same,inhibition,"[14]; single agent, at 5 µM",99.7%
same,inhibition,[15]; at 0.5 µM,23.8% (inactive)
same,inhibition,"[15]; measured here: BGB combination, at 0.5 µM",18.7%
same,inhibition,"[15]; measured here: BGB combination, at 5 µM",52.6%
same,inhibition,"[15]; measured here: cisplatin combination, at 0.5 µM",13.3%
same,inhibition,"[15]; measured here: cisplatin combination, at 5 µM",61.6%
same,inhibition,[16]; at 0.5 µM,51.2% (inactive)
same,inhibition,"[16]; cisplatin combination, at 0.5 µM",62.4%
same,inhibition,"[16]; cisplatin combination, at 5 µM",101%
same,inhibition,"[16]; measured here: BGB IC40 combination 0.05 uM, at 0.05 µM",-12.4%
same,inhibition,"[16]; single agent, at 5 µM",107%
same,inhibition,[17]; at 0.5 µM,35.2% (inactive)
same,inhibition,"[17]; cisplatin combo, at 5 µM",93.7%
same,inhibition,"[17]; measured here: BGB IC40 combination, at 0.05 µM",11.4%
same,inhibition,"[17]; measured here: combination with cisplatin, at 0.5 µM",47.6%
same,inhibition,"[17]; single agent, at 5 µM",89.4%

# Reference: PubChem BioAssay
